Inconclusive results are not listed. Active and inactive are the calls of the source. Unless noted, calls follow the shape of the dose curve; as a rule, active = well fitted curve in the direction sought with a large enough effect; inconclusive = small, poorly fitted or top-dose-only effect, or another doubt; inactive = no such curve, though single readings can be large; an effect the other way counts as inactive or inconclusive.
Key:
[1] = Cellular Toxicity (caspase-3) HepG2 (AID 654); conditions: HepG2 caspase-3 activation, luminescence, 0% = DMSO only, 100% = tamoxifen; series mostly up to 92.2 µM;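 also: cells exposed to compound for 16 hours before reading; 0% = DMSO alone and 100% = caspase signal from 100 µM tamoxifen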
In short: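 HepG2 cells (1500/well) in complete medium were treated with compounds for 16 hr at 37 °C. Caspase-3/7 activity was then read as luminescence from peptide-aminoluciferin cleavage. AC50 came from Hill fits, normalized to DMSO and 100 uM tamoxifen.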

[2] = Cellular Toxicity (caspase-3) Jurkat (AID 655); conditions: Jurkat caspase-3 activation, luminescence, DMSO = 0%, tamoxifen = 100%; at 92.2 µM (top of the series);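 also: cells exposed to compound for 16 h at 37 °C before reading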
In short: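 Luminescent Caspase-Glo 3/7 read-out (20 min, room temperature) after 16 h compound treatment at 37 C of 5000 Jurkat cells per well. AC50 derived by Hill-equation fitting, scaled between DMSO basal and 100 uM tamoxifen stimulation.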

[3] = Cellular Toxicity (caspase-3) HUV-EC-C (AID 656); conditions: HUV-EC-C cells, caspase-3 activation (apoptosis), vehicle = 0, 100 µM tamoxifen = 100%; series mostly up to 92.2 µM
In short: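 Luminescent Caspase-Glo 3/7 readout after 16 h, 37 °C compound exposure of HUV-EC-C endothelial cells, 1000 per well, complete medium. AC50 derived by Hill fitting, with DMSO as baseline and 100 uM tamoxifen as full activation.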

[4] = Cellular Toxicity (caspase-3) SHSY5Y (AID 657); conditions: SH-SY5Y caspase-3 activation, DMSO zero, 10 µM staurosporine = 100%; series mostly up to 91.7 µM
In short: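 Luminescent Caspase-Glo 3/7 read-out, 1 hr room temperature, follows 16 hours of compound treatment of SH-SY5Y cells at 37 °C. Normalization: DMSO basal, 10 uM staurosporine as 100%; AC50 values from Hill-equation concentration-response fits.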

[5] = Cellular Toxicity (caspase-3) BJ (AID 658); conditions: BJ fibroblasts, luminescence, normalized: DMSO 0%, staurosporine 100%; series mostly up to 91.7 µM
In short: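 BJ human foreskin fibroblasts, 1000 cells/well, treated 16 hours at 37 °C in complete medium; caspase 3/7 activity by Caspase-Glo luminescence after 1 hr at room temperature. Normalized to DMSO and 10 uM staurosporine; AC50 from Hill fits.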

[6] = Cellular Toxicity (caspase-3) MRC-5 (AID 659); conditions: MRC-5 cells, luminescence, normalized: DMSO 0%, 10 µM staurosporine 100%; series mostly up to 91.7 µM
In short: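 MRC-5 human normal lung fibroblasts, 1500 cells/well, treated 16 h at 37 °C in complete medium. Caspase 3/7 measured by Caspase-Glo luminescence after 1 h at room temperature. Normalized to DMSO and 10 uM staurosporine; AC50 from Hill fit.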

[7] = Cellular Toxicity (caspase-3) Mesangial (AID 660); conditions: mesangial cells, normalized: DMSO 0%, 100 µM tamoxifen 100%; series mostly up to 91.7 µM;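 also: cells exposed to compound for 16 h before the caspase read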
In short: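 Human renal glomerular mesangial cells (1000/well) were treated with compounds for 16 h at 37 °C in complete medium, then caspase 3/7 activity was read by Caspase-Glo luminescence. Data were normalized to DMSO and 100 uM tamoxifen; AC50 from Hill fits.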

[8] = Cellular Toxicity (caspase-3) SK-N-SH (AID 661); conditions: SK-N-SH caspase-3 activation, qHTS, DMSO as zero, staurosporine as full; series mostly up to 91.7 µM
In short: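 SK-N-SH human neuroblastoma cells (1500/well) were treated with compounds for 16 hr at 37 °C in complete medium; caspase 3/7 activity was read by Caspase-Glo luminescence. AC50 came from Hill fits of data normalized to DMSO and 10 uM staurosporine.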

[9] = Cellular Toxicity (caspase-3) Hek293 (AID 664); conditions: HEK293 caspase-3 activation, DMSO = 0%, 100 µM tamoxifen = 100%; series mostly up to 92.2 µM;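 also: cells exposed to compound for 16 h at 37 °C before readout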
In short: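 HEK293 cells were exposed to compounds in complete medium for 16 hr at 37 °C, then caspase-3/7 activity was read by Caspase-Glo 3/7 luminescence after 20 min at room temperature. Data normalized to DMSO and 100 uM tamoxifen; AC50 from Hill fits.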

[10] = Cellular Toxicity (caspase-3) N2a (AID 665); conditions: N2a cells, luminescence, normalized: DMSO 0%, 10 µM staurosporine 100%; series mostly up to 92.2 µM;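 also: compound exposure lasted 16 h at 37 °C before readout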
In short: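 Mouse N2a neuroblastoma cells (1500/well) were treated with compounds for 16 h at 37 °C, then caspase-3/7 activity was read by Caspase-Glo luminescence after 1 h at room temperature. Data were normalized to DMSO and 10 uM staurosporine; AC50 from Hill fits.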

[11] = Cellular Toxicity (caspase-3) NIH 3T3 (AID 666); conditions: NIH 3T3 caspase-3 activation, apoptosis/toxicity, 0% DMSO, 100% is 100 µM tamoxifen; series mostly up to 92.2 µM;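 also: caspase signal read after 16 h compound exposure; 0% = DMSO basal and 100% = 100 µM tamoxifen stimulation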
In short: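 Mouse NIH 3T3 fibroblasts (1000 cells/well) were treated with compound for 16 hr at 37°C in complete medium; caspase-3/7 activity was read by Caspase-Glo luminescence. Normalized to DMSO and 100 uM tamoxifen; AC50 from Hill fits.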

[12] = Cellular Toxicity (caspase-3) Renal Proximal Tubule (AID 667); conditions: renal proximal tubule cells, primary cells freshly taken from rat, solvent-only wells 0%, staurosporine 100%; series mostly up to 91.7 µM;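 also: cells exposed to compound for 16 hours at 37 °C before detection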
In short: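 Caspase 3/7 activation measured by luminescent aminoluciferin release in primary rat proximal tubule cells after 16 hr compound exposure at 37 °C. AC50 from Hill-fitted concentration-response, scaled between DMSO and 10 uM staurosporine.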

[13] = Cell Viability - LYMP2-001 (AID 921); conditions: LYMP2-001 lymphoblastoid cell viability; series mostly up to 92.2 µM;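 also: 0% = DMSO only and full inhibition = tetraoctylammonium bromide control wells; nearly all actives have a fitted effect of over 70% in size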
In short: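 Cellular ATP loss read by luciferase luminescence after 24 h compound exposure at 37 C in complete medium. LYMP2-001 lymphoblastoid cells, 2500/well; qHTS concentration-response data fitted with Hill equation for AC50.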

[14] = MultiTox-Fluor Cytotoxicity Assay - LYMP1-001 - Dead Cells (AID 946); conditions: LYMP1-001 lymphoblastoid cells, dead-cell protease fluorescence; series mostly up to 92.2 µM;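 also: 0% = DMSO and 100% = tetraoctylammonium bromide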
In short: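 LYMP1-001 lymphoblastoid cells (2500/well) treated 16 h at 37 C. Dead-cell protease cleavage of bis-AAF-R110 read at Ex/Em 485/520. Normalized to DMSO and 15 uM tetraoctylammonium bromide; AC50 from Hill fits.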

[15] = MultiTox-Fluor Cytotoxicity Assay - LYMP1-001 - Live Cells (AID 947); conditions: LYMP1-001 lymphoblastoid cells, live-cell protease fluorescence viability; series mostly up to 92.2 µM;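 also: 0% = DMSO only and full inhibition = tetraoctylammonium bromide control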
[16] = Cell Viability - LYMP1-002 - Assay at 16 hr (AID 948); conditions: LYMP1-002 lymphoblastoid cell viability; series mostly up to 92.2 µM;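 also: 0% = DMSO alone and full effect = 92 µM tetraoctylammonium bromide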
In short: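 ATP luminescence (CellTiter-Glo) was measured after 16 hr compound exposure at 37 C of 2500 lymphoblastoid LYMP1-002 cells per well. Concentration-response curves were fitted with the Hill equation to give AC50.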

[17] = qHTS assay for small molecule disruptors of the mitochondrial membrane potential - 1 hr assay (AID 651754; calls by dose curve; also: % is scaled to controls: 0 for no effect and ±100 for the full control effect; nearly all actives have a fitted effect of over 35% in size); conditions: series mostly up to 92.2 µM
In short: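 HepG2 cells, attached overnight at 37C, were exposed to compound or DMSO vehicle for 1 hr at 37C, 5% CO2, then stained with Mito-MPS dye for 30 min. Red aggregate versus green monomer fluorescence reports membrane potential.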

[18] = qHTS assay for small molecule disruptors of the mitochondrial membrane potential - 5 hr assay (AID 651755; calls by dose curve; also: % is scaled to controls: 0 for no effect and ±100 for the full control effect; nearly all actives have a fitted effect of over 40% in size); conditions: JC-1-type ratio dye; series mostly up to 92.2 µM
In short: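 HepG2 cells (2,000/well), attached overnight, exposed to compound 5 hr at 37C, then Mito-MPS dye 30 min. Fluorescence read for monomers (490/535 nm) and aggregates (540/590 nm).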

[19] = target: Nuclear receptor ROR-gamma (Homo sapiens) (UniProt P51449); assay: qHTS assay for small molecule antagonists of the retinoid-related orphan receptor gamma (ROR-gamma) signaling pathway (AID 651802); conditions: ROR-gamma antagonist cell reporter assay; series mostly up to 92.2 µM; also: % is scaled to controls: 0 for no effect and ±100 for the full control effect; nearly all actives have a fitted effect of over 60% in size
In short: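 CHO cells carrying TET-inducible ROR-gamma and an ROR response element–luciferase reporter were exposed to compound, then induced with doxycycline. After 16hr at 37C, luminescence was read; lower signal indicates antagonism.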

[20] = qHTS assay for small molecule antagonists of the retinoid-related orphan receptor gamma (ROR-gamma) signaling pathway - cell viability counter screen (AID 720652; active = well fitted curve in the direction sought with a large enough effect in the repeat runs; an effect the other way counts as inactive or inconclusive;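 also: compound exposure lasted 16 hr before ATP read; % is scaled to controls: 0 for no effect and ±100 for the full control effect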); conditions: RORgamma reporter cell line viability counter screen; series mostly up to 92.2 µM
In short: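 Counter screen in CHO cells carrying TET-inducible ROR-gamma and an ROR response element-luciferase reporter; cells plated 5 hr, compound pinned, doxycycline added, then 16 hr at 37 C. Viability read as intracellular ATP by CellTiter-Glo luminescence.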

Nuclear receptor ROR-gamma (Homo sapiens), sequence (P51449 whole entry, looked up): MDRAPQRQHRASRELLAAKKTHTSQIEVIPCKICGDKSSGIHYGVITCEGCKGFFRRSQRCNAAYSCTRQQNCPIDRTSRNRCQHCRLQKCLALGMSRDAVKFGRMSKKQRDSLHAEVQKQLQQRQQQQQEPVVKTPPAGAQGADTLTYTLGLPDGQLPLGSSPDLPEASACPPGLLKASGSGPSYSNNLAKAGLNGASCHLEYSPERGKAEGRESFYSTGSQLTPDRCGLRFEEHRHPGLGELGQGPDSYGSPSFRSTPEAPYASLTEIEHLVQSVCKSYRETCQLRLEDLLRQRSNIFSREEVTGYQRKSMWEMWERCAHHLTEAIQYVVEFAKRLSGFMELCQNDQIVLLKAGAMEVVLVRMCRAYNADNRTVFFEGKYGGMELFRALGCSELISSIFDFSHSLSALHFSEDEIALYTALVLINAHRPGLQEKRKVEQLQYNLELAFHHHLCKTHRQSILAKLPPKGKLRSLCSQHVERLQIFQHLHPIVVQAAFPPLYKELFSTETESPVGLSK

O=C(/C=C/c1ccc(O)c(O)c1)O[C@@H](C(=O)O)[C@@H](OC(=O)/C=C/c1ccc(O)c(O)c1)C(=O)O
inactive: outcome [1] | caspase-3 activation [2] 1.83% | outcome [3] | outcome [4] | outcome [5] | outcome [6] | outcome [7] | outcome [8] | outcome [9] | outcome [10] | outcome [11] | outcome [12] | Potency [13] | Potency [14] | Potency [15] | Potency [16] | Potency [17] | Potency [18] | Potency [19] | Potency [20]

CC12CCC(CC1=O)C2(C)C (stereo not given)
inactive: outcome [1] | caspase-3 activation [2] -3.1% | outcome [3] | outcome [4] | outcome [5] | outcome [6] | outcome [7] | outcome [8] | outcome [9] | outcome [10] | outcome [11] | outcome [12] | Potency [13] | Potency [14] | Potency [15] | Potency [16] | Potency [17] | Potency [18] | Potency [19] | Potency [20]

Reference: PubChem BioAssay (NCATS)
